Shown are actives, neighbours in structure and some others; about 12% of the full set was active somewhere.
Cl transport mod – modulators of human KCC2 chloride dependent transport. AID 1456. KCC2 cells, thallium flux FluoZin-2 fluorescence. B-score of Tl+ flux slope (higher = more flux/activation; lower = inhibition) at 10 µM. 190,000 compounds, 2.2% hits. Q9H2X9;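 active = thallium flux slope and its plate-corrected score both differing from the plate sample mean at a set confidence after two filtering rounds, in either direction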;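 note: slope of fluorescence scaled to starting intensity during 10 to 20 s after thallium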
Calpain2 inh – calpain II (pig) inhibition. purified calpain II, fluorogenic peptide substrate, 30 min. 220,000 compounds, 0.37% hits. AID 1236. inhibition, % at 16 µM;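 active = inhibition above about 50%, limit read from the data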
L major viab – Leishmania major promastigote growth inhibition; Leishmania major promastigotes, resazurin fluorescence viability; inhibition, % at 10 µM; 200,000 compounds, 9% hits; AID 1063; in the data active = inhibition above about 50%;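 note: promastigotes grown with compound for 44 hours at 28 °C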
ROMK mod – modulators of human ROMK potassium channel; Tet-inducible ROMK, thallium flux fluorescence; actives lie on both sides; B-score at 10 µM; 130,000 compounds, 2% hits; AID 1918; P48048;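 active = signal ratio slope over the read window, or its plate-corrected B-score, at least 3 SD from the plate mean, either direction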;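 note: B-score of the F/F0 ratio slope over 7 to 12 s after thallium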
Target sequence (P48048 whole entry, looked up): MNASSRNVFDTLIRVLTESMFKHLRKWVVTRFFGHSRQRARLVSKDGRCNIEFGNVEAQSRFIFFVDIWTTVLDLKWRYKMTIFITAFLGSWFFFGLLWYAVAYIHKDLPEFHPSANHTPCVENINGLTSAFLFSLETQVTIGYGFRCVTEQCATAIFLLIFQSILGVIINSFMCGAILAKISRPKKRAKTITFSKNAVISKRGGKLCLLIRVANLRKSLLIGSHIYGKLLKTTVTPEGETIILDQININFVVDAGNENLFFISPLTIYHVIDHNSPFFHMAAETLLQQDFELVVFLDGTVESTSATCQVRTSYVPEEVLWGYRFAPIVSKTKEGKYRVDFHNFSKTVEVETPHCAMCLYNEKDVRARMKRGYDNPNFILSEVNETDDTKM
WT yeast gro inh – growth inhibition of WT yeast, mitochondrial fusion screen | mitochondrial fusion phenotypic screen, WT strain | inhibition, % at 10 µM | 190,000 compounds, 2.1% hits | AID 1362; in the data active = inhibition above about 58%; tested in S. cerevisiae
ROMK retest – human ROMK channel modulation, retest confirmation; shares compounds with ROMK mod; 3,000 compounds, 54% hits; normalized thallium flux (F/F0 slope) at 10 µM; ROMK thallium flux, fluorescence ratio; hits give low values;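 active = Flux at 10 µM at least 3 SD below or above vehicle control mean in one or both replicates; inconclusive = no clear call, values can overlap the other calls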
Starred values were filed as active, the others as inactive; i = inactive; u = inconclusive; x = no result shown.

SMILES	Cl transport mod	Calpain2 inh	L major viab	ROMK mod	WT yeast gro inh	ROMK retest
COc1cc(/C=C(/Sc2nnc(-c3ccc(F)cc3)o2)C(=O)O)ccc1OC(F)F	-0.763	-36.6	38.0	-11*	11.8	0.0769
CC(=C/c1ccccc1)/C=N/n1c(-c2ccco2)n[nH]c1=S	x	-5.0	-10.7	x	17.3	x
Cc1cc(=O)n2c(C(=O)Nc3ccc(C(=O)OC(C)C)cc3)c(C(=O)Nc3ccccc3)sc2n1	-0.23	-19.4	8.8	0.608	10.7	x
COCCNC(=O)CN1C(=O)COc2ccc(Cl)cc21	0.547	20.7	-5.9	1.74	1.3	0.0785
Cc1occc1C(=O)NC1CCCCCC1	0.446	12.4	1.3	3.09*	13.6	0.0734
CCOc1cc(N2CCOCC2)c(OCC)cc1NC(=O)c1cc(-c2ccco2)nc2ccccc12	-0.524	-99.9	-2.2	x	-3.1	0.0655*
COCCOC(=O)c1c(C)nc(SCC(=O)Nc2ccc(OC)cc2)c(C#N)c1-c1ccco1	x	-19.9	-4.5	-0.242	2.0	x
N#C/C(=C(/O)c1cc2ccccc2o1)c1nc2ccccc2s1	-2.82	35.5	x	x	x	0.0582*
Cc1c(N2C(=O)/C(=C\C3CC=CCC3)SC2=S)c(=O)n(-c2ccccc2)n1C (centres undefined)	-0.458	-4.3	10.2	-6.55*	6.5	0.0378*
Cc1ccc(N/C(N)=N/c2nc(CSc3nnc(C)s3)cc(=O)[nH]2)c(C)c1	0.846	14.5	3.9	6.31*	8.6	0.0859
NC(=O)c1ccccc1NC(=O)CCc1ccccc1	0.342	14.0	-5.6	x	20.8	0.0867
CCOC(=O)N1CCN(c2cc3[nH]c(=S)[nH]c3cc2F)CC1	x	-65.1	-4.8	0.281	3.1	x
CN(C)S(=O)(=O)c1cccc(NC(=O)COC(=O)/C=C/c2ccco2)c1	-1.39	-20.9	-3.1	x	-15.6	x
C#CCNC(=O)C(C)c1ncc(C(F)(F)F)cc1Cl (centres undefined)	-0.817	-4.2	3.1	0.154	5.9	x
COC(=O)/C=c1/s/c(=C(/C#N)C(=O)N2CCCCC2)n(-c2ccccc2)c1=O	-0.0168	-5.7	-4.0	-3.2*	-13.1	0.0566*
COc1ccc(CN=Cc2c(O)[nH]c3ccccc23)cc1	-0.5	11.1	2.7	-0.301	4.4	x
CC1CCN(S(=O)(=O)c2cccc(C(=O)N(Cc3ccccc3)c3ccccn3)c2)CC1	-1.02	-15.2	1.6	-3.99*	12.1	0.0619*
Cc1cc(C(=O)NNS(=O)(=O)c2cccc(Cl)c2)nn1C(C)(C)C	0.426	3.7	x	-0.157	x	x
Cc1ccc(C(=O)N2CCN(S(=O)(=O)c3ccccc3)CC2)cc1	-0.182	27.1	33.9	2.75*	18.2	u
COc1ccc(CNC(=O)C/C(C)=N/NC(=O)COc2ccc(C)cc2Br)cc1	-0.56	-15.2	-5.7	3.35*	2.6	0.0737
CCOc1ccc2c(c1)/C(=C(\C(Cl)=C(Cl)Cl)[N+](=O)[O-])N2	0.00694	-53.4	1.4	-4.73*	-4.5	0.0534*
CCCN1C2CCCC1CC(NC(=S)Nc1cccc(C)c1)C2 (centres undefined)	-0.192	15.4	36.1	-1.33	11.1	x
CN(C)S(=O)(=O)c1ccc(Cl)c(NC(=O)c2ccncc2)c1	0.484	-3.8	-3.3	1.17	-8.5	x
CCn1c(=O)cc(SCC(=O)N2CCN(c3ccccc3OC)CC2)c2ccccc21	-2.03	-1.9	-15.4	x	-6.8	x
CC(/C=N/NC(=O)c1cnccn1)=C\c1ccco1	1.11	-5.2	x	x	x	x
SMILES	Cl transport mod	Calpain2 inh	L major viab	ROMK mod	WT yeast gro inh	ROMK retest
COc1ccccc1C(=O)Oc1ccc2c(c1)O/C(=C\c1ccncc1)C2=O	-0.267	-8.8	11.5	x	-11.2	0.061*
COc1cccc2[nH]c3c(Cl)ncnc3c12	0.772	-457.5	34.0	x	-6.5	x
N#Cc1nc(COc2ccccc2F)oc1N1CCCCCC1	x	-13.5	2.6	x	-9.2	x
CCOc1ccc(NC(=O)C2CC=CCC2C(=O)O)cc1 (centres undefined)	x	-13.2	-3.1	x	-27.1	0.0837
O=C(/C=C/c1ccccc1Cl)N(Cc1ccccc1)C1CCS(=O)(=O)C1 (centres undefined)	-1.37	3.9	-0.4	x	-13.0	x
Cc1cc(NC(=O)CC(CN(C)S(=O)(=O)c2ccccc2)c2ccccc2)no1 (centres undefined)	-0.975	21.4	4.9	x	-7.2	x
O=C(NCc1ccccc1)C1=C[C@@H](c2coc3ccccc3c2=O)C[C@@H](OCc2ccc(CO)cc2)O1	-1.7	35.1	49.3	x	1.6	x
CCC(C)[C@H](NC(=O)[C@@H]1Cc2ccccc2CN1C(=O)OC(C)(C)C)C(=O)NCC1CCC(C(=O)O)CC1 (some centres undefined)	0.556	-8.6	x	x	x	x
COc1ccccc1NC(=O)Cn1nnc(-c2ccccc2NC(=O)c2cnccn2)n1	0.07	-12.4	25.9	-0.371	6.1	x
CCc1n[n+](CC(=O)c2ccccc2)c(N)s1	0.4	9.1	5.0	-0.12	8.3	x

Screening results deposited in PubChem by several laboratories.
